From PubChem BioAssay AID1240 (Sanford-Burnham Center for Chemical Genomics, 2008) come the findings set out here.

Screen size: about 50,000 compounds; about 800 (1.6%) showed an effect of 50% or more. The entries come from a sample that favours strong results as a whole.

Chain of Bcl-2-like protein 10 (Homo sapiens) (Q9HD36 whole entry, looked up): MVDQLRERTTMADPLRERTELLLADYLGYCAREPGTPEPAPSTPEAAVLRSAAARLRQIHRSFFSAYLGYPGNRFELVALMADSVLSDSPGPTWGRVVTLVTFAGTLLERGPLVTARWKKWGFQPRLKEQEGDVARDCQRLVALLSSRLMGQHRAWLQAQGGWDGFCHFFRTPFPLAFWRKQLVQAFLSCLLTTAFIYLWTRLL

This experiment has as its target Bcl-2-like protein 10 (Homo sapiens) (UniProt Q9HD36). Put plainly: Phenotype converters, Bcl-B/TR3 peptide binding displacement, primary biochemical FP (AID 1240).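 Further: 0% = Bcl-B with tracer peptide and DMSO and 100% = tracer peptide lacking Bcl-B.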 As to conditions: GST-Bcl-B / FITC-TR3 peptide fluorescence polarization; stronger effect = higher value; compound at 3.75 mg/L.
Take `Cc1cc([N+](=O)[O-])ccc1-c1ccc(C(=O)Nc2ccc(Cl)cc2)o1`: the displacement was 45.8%.
In the case of `O=C(CSCc1ccccc1)Nc1nnc(/C=C/c2ccccc2)s1` it was 39.9%; in that of `CCOC(=O)C1=C(O)/C(=C\c2ccc([N+](=O)[O-])cc2)N=C1C`, 1.5%; in that of `N#C/C(=C/c1ccc(-c2ccc3c(c2)C(=O)NC3=O)o1)C(N)=O`, 140%.
`O=C(COc1ccc([N+](=O)[O-])cc1)NNC(=O)c1ccccc1Cl`: the displacement is 11.6%.
`COc1ccc(-n2c(O)c(C=Nc3cccc(Cl)c3)c(=O)[nH]c2=O)cc1`: the displacement was 14.2%.
Take `Cc1cc(Cl)ccc1OCC(=O)Nc1sc(C)c(C)c1C(N)=O`: the displacement came out at 79.1%.
Turning to `N/C(=N\OC(=O)c1ccc(Br)cc1)c1ccc(Cl)cc1`, the displacement was 2.2%.
In the case of `CC(=O)Nc1ccc(NC(=O)CSc2ccccn2)cc1` it was -2.6%.
Turning to `CCOc1ccc(/C=C2\SC(=S)N(CCC(=O)N3CCOCC3)C2=O)cc1`, the displacement was 100%.
In the case of `CCCCCCOc1ccc(N2C(=O)CC(NCc3ccc(OC)cc3)C2=O)cc1` (stereo not given) it was 4.5%; in that of `O=C1C(=O)N(c2nncs2)C(c2ccc(F)cc2)/C1=C(\O)c1ccccc1` (stereo not given), 13.6%.
The result for `O=[N+]([O-])/C=C/c1ccc(-c2ccc(Cl)cc2)o1` reads 14.7%; that for `O=C(C1=C(O)C(=O)N(c2nncs2)C1c1ccc(Cl)cc1)c1cccs1` (stereo not given), 125%.
Take `Cn1cc(C=C2C(=O)NC(=S)NC2=O)c2ccccc21`: the displacement is 8.8%.
With `CCCOC(=O)c1c(NC(=O)c2c(-c3ccccc3)noc2C)sc2c1CCCCC2`, the displacement is -7.2%.
The result for `C=CCN1C(=O)/C(=C\c2ccc(OCc3ccccc3Cl)cc2)SC1=S` reads 95.7%; that for `CC1(C)NN(c2ccccc2)C(=S)N1CN1CCOCC1`, 55.9%.
In the case of `CCOC(=O)C1=C(C)N=c2s/c(=C\c3ccccc3F)c(=O)n2C1c1ccc(OC)c(OC)c1` (stereo not given) it was 6.3%; in that of `O=C1NC(=O)N(c2ccc(Cl)cc2)C(=O)/C1=C/c1ccc(-c2ccc(Cl)c(C(=O)O)c2)o1`, 72.5%.
The result for `Brc1ccc(Nc2nc(-c3ccncc3)nc3ccccc23)cc1` reads 44.4%; that for `CCOC(=O)c1ccc(-c2ccc(/C=C3/SC(=S)N(CC(=O)O)C3=O)o2)cc1`, -83.7%.
For the molecule `O=[N+]([O-])c1ccccc1-c1ccc(/C=N/n2cnnc2)o1`, the displacement worked out at 8.8%.
The result for `Cc1ccc(-n2cc(C=C3C(=O)NC(=O)NC3=O)cn2)cc1C` reads 110%.
The result for `COc1ccc([N+](=O)[O-])cc1-c1ccc(/C=C(/C#N)C(=O)Nc2cccc(Br)c2)o1` reads 7.6%; that for `Cc1cccc(-n2c(C)cc(/C=C3/NC(=S)NC3=O)c2C)c1`, -38.6%.
For the molecule `O=C1C2=C(Nc3ccccc3SC2c2ccc([N+](=O)[O-])cc2)c2ccccc21` (stereo not given), the displacement came to -6%.
In the case of `COc1ccc(/C=C2/SC(=O)N(CC(=O)Nc3ccc(F)c(Cl)c3)C2=O)cc1OC`, the displacement came to 12.3%.
`COC(=O)c1ccc(C2C(C(=O)OC(C)C)=C(C)N=C3SCCC(=O)N32)cc1` (stereo not given): the displacement was determined as 11.3%.
In the case of `NNC(=O)COc1ccccc1OCCOCCOc1ccccc1OCC(=O)NN` it was -10.4%.
As for `COc1ccc(CC(c2nc3ccccc3[nH]2)C(C)c2nc3ccccc3[nH]2)cc1` (stereo not given), the displacement was 8%.
For the molecule `COc1ccc(C(=O)NNC2=Nc3cccc4cccc2c34)cc1`, the displacement is -17.1%.
In the case of `COc1cc(/C=c2/sc3nc4ccccc4n3c2=O)cc(Br)c1OCc1ccccc1` it was 1.8%; in that of `Cc1ccccc1N1C(=O)c2cccc3c(N4CCCCC4)ccc(c23)C1=O`, 15.9%; in that of `COC(=O)C(Cc1ccccc1)NC(=O)CCN1C(=O)c2cccc3cccc(c23)C1=O` (stereo not given), 15%.
Regarding `CC(=O)NCCN=Cc1c(O)[nH]c2ccccc12`, the displacement amounted to 14%.
For the molecule `CCOc1ccc(-c2cc(OCC)c3c(C)oc(C)c3c(=[O+]CC)c2)cc1`, the displacement is 2.4%.
In the case of `Clc1ccccc1COc1cccc(/C=N/Nc2nc(N3CCOCC3)nc(N3CCOCC3)n2)c1` it was 2.6%; in that of `COc1ccc(OC)c(/C=c2\sc3nc4c(Br)c(C)c(C)cc4n3c2=O)c1`, 19.8%.
Regarding `N#C/C(=C/c1ccc(Sc2ccccc2)o1)C(=O)Nc1ccccc1`, the displacement stood at -22.8%.
As to `CSc1ccc(/C=C(\NC(=O)c2ccc(C)cc2)C(=O)Nc2cccc(C)c2)cc1`, the displacement was -2.7%.
With `O=C(Nc1ccc(I)cc1)c1ccc(Cl)cc1Cl`, the displacement turned out to be 6.9%.
For the molecule `CC(=O)n1cc(/C=C2\N=C(c3ccc(C(C)(C)C)cc3)OC2=O)c2ccccc21`, the displacement came out at 72.1%.
Regarding `CCCC(=O)Nc1ccc2c(c1)Cc1ccccc1-2`, the displacement is -1.1%.
With `CCCCOc1ccc2c3c(cccc13)C(=O)c1ccccc1-2`, the displacement stood at 176%.
The result for `CCOC(=O)/C(C#N)=C/c1ccc(OCc2c(C)no[n+]2[O-])cc1` reads -1.9%; that for `CCCOc1ccccc1/C=C1\N=C(c2ccccc2)OC1=O`, 64%; that for `Cc1cc(C)c2[nH]c(O)c(N=NC(=O)c3cccc([N+](=O)[O-])c3)c2c1`, -0.6%.
The result for `CSc1ccc(/C=N\NC(=O)c2cnccn2)cc1` reads 109%; that for `CCN1C(=O)/C(=C\c2cc(Cl)c(OCCOc3cccc(OC)c3)c(OC)c2)SC1=S`, 2.9%; that for `Cc1ccc(C2/C(=C(\O)c3ccccc3)C(=O)C(=O)N2c2nncs2)cc1` (stereo not given), 11.3%.
In the case of `CN(C)/C=C1\C(=O)N/C(=C/c2ccc(Br)cc2)C1=O`, the displacement is 7.9%.
For `CC(=NCc1ccccc1)c1c(C)[nH]n(-c2nc3ccccc3s2)c1=O`, the displacement turned out to be 12.2%.
`CCOc1ccc(/C=C2\N=C(c3ccccc3F)OC2=O)cc1`: the displacement was 11%.
`CCOc1ccc(-c2c(C#N)c(N)nc3sc(C#N)c(N)c23)cc1`: the displacement is -1.4%.
Regarding `CC(C)c1nnc(NC(=O)Nc2ccc(Cl)c(Cl)c2)s1`, the displacement was 98.2%.
The result for `CCCCc1ccc(-c2csc(/C(C#N)=C/c3ccc(O)c(OC)c3)n2)cc1` reads 2.4%; that for `O=C1CC(N2CCC(O)CC2)C(=O)N1c1ccc(Cl)cc1` (stereo not given), -4.9%; that for `COc1cc(OC)c(OC)cc1/C=N/NC(=O)CSc1nc2ccccc2[nH]1`, 0.1%.
Regarding `COc1ccc(C2C(C(C)=O)=C(Nc3ccc(Br)cc3)CC(C)(O)C2C(C)=O)cc1` (stereo not given), the displacement came out at 90.9%.
The result for `COc1ccc(/C=C2\SC(=NCc3ccccc3)N(Cc3ccccc3)C2=O)cc1OC` reads 7.1%; that for `CCC1=NN2C(=N)/C(=C/c3ccc(-c4ccccc4[N+](=O)[O-])o3)C(=O)N=C2S1`, 1.5%; that for `C=COCCNC(=O)C(=O)Nc1ccc(F)cc1`, 5%.
Regarding `C=CCN1C(=O)/C(=C\c2ccc(-c3ccc(C(=O)OCC)cc3)o2)SC1=S`, the displacement is 90.3%.
For `C=CCOc1ccccc1/C=C1\N=C(c2ccc(C)cc2)OC1=O`, the displacement is -2.1%.
